From PubChem BioAssay
TDP1 cell CPT = qHTS for Inhibitors of human tyrosyl-DNA phosphodiesterase 1 (TDP1): qHTS in cells in presence of CPT | Potency, µM (highest dose often 46.2 µM), for inactives: top-dose activity change, negative = growth inhibition, hits mostly inhibitors | chicken DT40 Tdp1-/-;hTDP1 cells + 20 nM CPT, ATP luminescence, 48 h | 420,000 compounds, 12% hits; also: potency is read from the fitted curve at half-maximal effect; % is scaled to controls: 0 for no effect and ±100 for the full control effect; nearly all actives have a fitted effect of over 55% in size
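Cell growth measured by CellTiter-Glo luminescence after a minimum 48 h, 37 C compound exposure with 20 nM CPT in Tdp1-knockout DT40 cells stably expressing hTDP1, seeded 400/well; qHTS titration format.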
TDP1 block = qHTS Assay for Inhibitors of Tyrosyl-DNA Phosphodiesterase (TDP1); Tyrosyl-DNA phosphodiesterase 1 (Homo sapiens), Q9NUW8; Potency, µM (doses to about 130 µM), inactives show top-dose activity change, negative = inhibition, most hits filed as inhibitors; recombinant TDP1, AlphaScreen DNA substrate cleavage; 350,000 compounds, 0.28% hits; also: potency is read from the fitted curve at half-maximal effect; % is scaled to controls: 0 for no effect and ±100 for the full control effect; nearly all actives have a fitted effect of over 40% in size
Target sequence (Q9NUW8 whole entry, looked up): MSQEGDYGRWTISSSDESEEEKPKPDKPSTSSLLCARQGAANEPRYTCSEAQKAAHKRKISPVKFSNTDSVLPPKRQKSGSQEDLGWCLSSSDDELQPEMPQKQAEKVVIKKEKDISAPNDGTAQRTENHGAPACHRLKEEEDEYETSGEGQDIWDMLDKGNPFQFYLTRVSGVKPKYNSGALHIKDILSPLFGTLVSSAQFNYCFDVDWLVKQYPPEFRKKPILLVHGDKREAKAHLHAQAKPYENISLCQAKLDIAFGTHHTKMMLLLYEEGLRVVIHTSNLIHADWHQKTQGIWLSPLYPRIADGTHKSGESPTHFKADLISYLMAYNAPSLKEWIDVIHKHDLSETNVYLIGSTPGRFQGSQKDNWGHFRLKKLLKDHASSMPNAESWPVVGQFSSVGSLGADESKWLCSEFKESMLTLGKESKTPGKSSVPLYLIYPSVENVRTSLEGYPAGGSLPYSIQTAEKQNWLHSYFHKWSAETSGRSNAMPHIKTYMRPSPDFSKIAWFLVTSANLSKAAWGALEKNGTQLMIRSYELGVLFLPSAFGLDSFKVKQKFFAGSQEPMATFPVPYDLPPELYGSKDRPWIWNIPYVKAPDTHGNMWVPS
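Here, a 5' biotin and 3' phosphotyrosine-FITC DNA oligonucleotide reports Tdp1 activity: intact substrate bridges AlphaScreen beads, while cleavage leaves a 3' phosphate and drops signal. All incubations at room temperature.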
TGFb SMAD3 inh = qHTS for Inhibitors of TGF-b; 410,000 compounds, 1.2% hits; HepG2 CAGA-GFP TGF-b/SMAD3 reporter, GFP fluorescence, 18 h; TGF-beta stimulated, 500 pg/mL final; AID 588855, 2011; Potency, µM (doses to about 46.1 µM), inactives show top-dose activity, negative = inhibition, usual class: inhibitors; also: potency is read from the fitted curve at half-maximal effect; % is scaled to controls: 0 for no effect and ±100 for the full control effect; nearly all actives have a fitted effect of over 65% in size
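Per well, imaged GFP fluorescence of HEPG2 CAGA-GFP cells gives the signal; cells get compound, then TGF-beta (500 pg/mL final), 18 h at 37 degrees C; %Activity versus -TGF-beta and +DMSO controls.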
HepG2 tox = qHTS for Inhibitors of TGF-b: Cytotox Counterscreen. 410,000 compounds, 0.76% hits. Potency, µM (top dose mostly 46.1 µM), inactives show at the top dose activity change, negative = cytotoxicity, actives largely listed as cytotoxic. HepG2 CAGA-GFP viability, ATP luminescence, 18 h; also: potency is read from the fitted curve at half-maximal effect
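HepG2 CAGA-GFP cells (1000/well, DMEM with 1% FBS) received compound, then TGF-beta at 500 pg/mL final, and were incubated 18 hours at 37 degrees C. Viability was read by CellTiter-Glo luminescence. Media-only wells were set as complete cell-killing and DMSO as no toxicity.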
IL-1B inflam inh = qHTS for Inhibitors of Inflammasome Signaling: IL-1-beta AlphaLISA Primary Screen; 360,000 compounds, 4.7% hits; AID 743279, 2014; THP-1 LPS/ATP IL-1B secretion, AlphaLISA, 16 h; active compounds read low; activity change, % at 57.5 µM; in the data active = activity change below about -50%; inconclusive = mostly about -30% to -49%; also: % is scaled to controls: 0 for no effect and ±100 for the full control effect
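THP-1 cells pretreated 1 hr with compounds (up to 57.5 uM final), then stimulated with LPS (250 ng/mL final) plus ATP (1.25 mM final); secreted IL-1B measured by AlphaLISA after 16 hr, decreased signal indicating inhibition.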
DT40 TDP1 no CPT = qHTS for Inhibitors of human tyrosyl-DNA phosphodiesterase 1 (TDP1): qHTS in cells in absence of CPT. DT40 Tdp1-/- hTDP1 cells, no CPT, ATP luminescence, 48 h. Potency, µM (highest dose often 46.2 µM), for inactives: at the top dose activity change, negative = growth inhibition, actives largely listed as inhibitors. 420,000 compounds, 15% hits. AID 686978, 2013; also: potency is read from the fitted curve at half-maximal effect; % is scaled to controls: 0 for no effect and ±100 for the full control effect; nearly all actives have a fitted effect of over 55% in size
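Camptothecin absent (DMSO only). Human TDP1-complemented DT40 knockout cells, 400 cells/well, 37 °C for minimum 48 hr; ATP measured via CellTiter-Glo, 30 min dark incubation, luminescence.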
Numbers without * were called inactive; ? = inconclusive; · = no result given; [ ] = dose if it differs, or a comment. Rows were chosen to be rich in hits. Some 19% of all compounds tested hit in one or more screens of this group. Unless noted, calls follow the shape of the dose curve; as a rule, active = well fitted curve in the direction sought with a large enough effect; inconclusive = small, poorly fitted or top-dose-only effect, or another doubt; inactive = no such curve, though single readings can be large; an effect the other way counts as inactive or inconclusive.

SMILES	TDP1 cell CPT	TDP1 block	TGFb SMAD3 inh	HepG2 tox	IL-1B inflam inh	DT40 TDP1 no CPT
C1=NCCc2c1[nH]c1ccccc21	-82%	·	?	-36%	50	?
Cn1cc(C(O)CN2CCCCC2)c2ccccc21 (stereo not drawn)	3%	·	-4%	-1%	-16	-13%
CC(C)C[C@H]1C(=O)N2CCCC2[C@]2(O)O[C@](NC(=O)[C@@H]3C=C4c5cccc6[nH]cc(c56)CC4N(C)C3)(C(C)C)C(=O)N12 (stereo partly drawn)	?	16%	3%	0%	-7	16µM*
Cc1ccccc1CN1C(=O)C(C)N=C(c2ccccc2)c2ccccc21 (stereo not drawn)	?	2%	-5%	-19%	·	18µM*
NC(Cc1ccccc1)c1csc(Nc2ccccn2)n1 (stereo not drawn)	?	·	?	-37%	-19	?
Cc1ccc(S(=O)(=O)N(C)C[C@H]2Oc3cc(Br)ccc3S(=O)(=O)N([C@H](C)CO)C[C@@H]2C)cc1	12%	·	20%	0%	0	9%
Cc1c(I)c(=O)n(-c2ccccc2)n1C	?	2%	·	·	·	?
CC(C)[C@H]1C(=O)N2CCC[C@H]2[C@]2(O)O[C@](NC(=O)[C@@H]3C=C4c5cccc6[nH]cc(c56)C[C@H]4N(C)C3)(C(C)C)C(=O)N12	?	9%	9%	-1%	-11	5.8µM*
O=C(O)CCC(=O)OC[C@@H](NC(=O)C(Cl)Cl)C(O)c1ccc([N+](=O)[O-])cc1 (stereo partly drawn)	?	6%	·	·	·	?
C[C@]12CC[C@H](O)CC1=CC[C@@H]1[C@@H]2CC[C@]2(C)C(=O)CC[C@@H]12	?	·	1%	-1%	57	?
Cc1cc(-n2c(/C=C/c3cccs3)nc3ccccc3c2=O)ccc1Br	15µM*	5%	-2%	-10%	·	23µM*
CC(C)[C@@]1(NC(=O)[C@@H]2C=C3c4cccc5[nH]cc(c45)C[C@H]3N(C)C2)O[C@@]2(O)[C@@H]3CCCN3C(=O)[C@H](Cc3ccccc3)N2C1=O	·	3%	·	·	·	·
CC(=O)NC(Cc1ccc(N(CCCl)CCCl)cc1)C(=O)NCC(=O)NCC(=O)O (stereo not drawn)	6.5µM*	6%	11%	8%	4	10µM*
O=C(CCn1c(=O)oc2ccccc21)N1CCN(C(c2ccccc2)c2ccccc2)CC1	16µM*	6%	-24%	-1%	-65*	?
C[C@]12C[C@H]3S[C@H]3C[C@@H]1CC[C@@H]1[C@@H]2CC[C@]2(C)[C@@H](O)CC[C@@H]12	-27%[21.1 µM]	·	·	·	·	-29%[21.1 µM]
CCCNC(=O)N1[C@H]2CC[C@@H]1C(C(=O)OC)=C(c1cc3ccccc3o1)C2	16µM*	·	?	3%	-1	16µM*
CCOC(=O)C1=C(NC(=S)NC(=O)c2ccccc2)c2ccccc2CC12CCCC2	16µM*	3%	-26%	-16%	?	18µM*
CN(C)CCCOc1nn(Cc2ccccc2)c2ccccc12	?	6%[21 µM]	2%	-18%	-10	23µM*
C=C(C=O)CC1CC(O)[C@]2(C)OC3CC4OC5C[C@]6(C)O[C@]7(C)CCC8OC9C[C@]%10(C)OC%11C(C)=CC(=O)OC%11CC%10OC9C[C@@H](C)C8OC7CC6O[C@]5(C)CC5OC5C4OC3CC2O1 (stereo partly drawn)	0.41µM*	5%	?	-32%	-104*	0.37µM*
CCOC(=O)c1c(-n2c(C)cc(C=C3C(=O)NC(=S)NC3=O)c2C)sc2c1CCCC2	23µM*	0%	?	-47%	-110*	18µM*
Cc1csc2nc(COC(=O)c3ccccc3NC(=O)c3ccc(F)cc3)cc(=O)n12	?	-4%	-1%	-10%	·	?
CCOC(=O)c1c(/N=C/C2C(=O)NC(=O)NC2=O)sc2c1CCC2	11%	2%	10%	2%	-9	6%
COC(=O)C1=C(c2ccccc2)C[C@@H]2CC[C@H]1N2C(=O)NCCNC(C)=O	9%	·	-2%	-5%	41	-12%
CC1=C(O)C(=O)[C@@H]2O[C@@H]2C1=O	?	-9%	·	·	·	?
c1ccc2c(CNC3CCCCC3)c[nH]c2c1	2.5µM*	10%	?	-99%	?	6.3µM*
SMILES	TDP1 cell CPT	TDP1 block	TGFb SMAD3 inh	HepG2 tox	IL-1B inflam inh	DT40 TDP1 no CPT
Cc1nn(C)cc1/C=C1/CC2C3CC=C4CC(O)CCC4(C)C3CCC2(C)C1=O (stereo not drawn)	1%	·	4%	-1%	31	?
CN1C(=O)/C(=C/c2cccn2-c2ccc3ccccc3c2)C(=O)NC1=S	3.3µM*	11%	16µM*	-51%	-117*	5.2µM*
O=C(COC(=O)c1cccc(NC(=O)c2ccc(Br)cc2)c1)c1ccc(Br)cc1	?	·	-16%	-11%	·	?
C[C@]12CC[C@H]3[C@@H](CCC4=C(Cl)C(=O)CC[C@@]43C)[C@@H]1CC[C@@H]2O	-8%	·	·	·	·	?
O=C(Nc1cc(C(F)(F)F)cc(C(F)(F)F)c1)c1cccn(Cc2ccccc2Cl)c1=O	?	-5%	-3%	-12%	·	?
c1ccc2c[n+](CCCCCCCCCC[n+]3ccc4ccccc4c3)ccc2c1	10µM*	·	·	·	·	8.3µM*
COc1ccccc1N1CCN(CCc2ccccc2)CC1	?	·	0%	2%	-1	-6%
CC(=O)[C@H]1CC[C@H]2[C@@H]3CCC4=CC(=O)CC[C@]4(C)[C@H]3CC[C@]12C	27µM*	8%	5%	2%	?	18µM*
Cc1cccc(C(O)c2ncc(-c3ccccc3Cl)[nH]2)c1C (stereo not drawn)	?	·	14%	-12%	-9	?
Cc1nc2ccccc2c(=O)n1-c1ccc(Cl)c(Cl)c1	?	·	0%	4%	7	?
